Source: PubChem BioAssay (NCATS)
Inconclusive results are not listed. Calls of active or inactive are those of the source. Unless noted, the call rests on the fitted dose curve; in most records, active means well fitted curve in the direction sought with a large enough effect; inconclusive means small, poorly fitted or top-dose-only effect, or another doubt; inactive means no such curve, though single readings can be large; an effect the other way counts as inactive or inconclusive.

Tests used:
[1] = molecular target: Glucocorticoid receptor (Homo sapiens) (UniProt P04150); assay: qHTS assay for small molecule agonists of glucocorticoid receptor signaling (AID 588532; active means well fitted curve in the direction sought with a large enough effect in the signal ratio, with a control signal flat; the % refers to the signal ratio;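 further: 100% = dexamethasone at 0.1 µM and 0% = DMSO only wells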); conditions: HeLa MMTV-bla, beta-lactamase ratio, agonist, 18 h; activation: stronger effect = higher value, percent of dexamethasone control, DMSO zero
Glucocorticoid receptor (Homo sapiens), sequence (P04150 whole entry, looked up): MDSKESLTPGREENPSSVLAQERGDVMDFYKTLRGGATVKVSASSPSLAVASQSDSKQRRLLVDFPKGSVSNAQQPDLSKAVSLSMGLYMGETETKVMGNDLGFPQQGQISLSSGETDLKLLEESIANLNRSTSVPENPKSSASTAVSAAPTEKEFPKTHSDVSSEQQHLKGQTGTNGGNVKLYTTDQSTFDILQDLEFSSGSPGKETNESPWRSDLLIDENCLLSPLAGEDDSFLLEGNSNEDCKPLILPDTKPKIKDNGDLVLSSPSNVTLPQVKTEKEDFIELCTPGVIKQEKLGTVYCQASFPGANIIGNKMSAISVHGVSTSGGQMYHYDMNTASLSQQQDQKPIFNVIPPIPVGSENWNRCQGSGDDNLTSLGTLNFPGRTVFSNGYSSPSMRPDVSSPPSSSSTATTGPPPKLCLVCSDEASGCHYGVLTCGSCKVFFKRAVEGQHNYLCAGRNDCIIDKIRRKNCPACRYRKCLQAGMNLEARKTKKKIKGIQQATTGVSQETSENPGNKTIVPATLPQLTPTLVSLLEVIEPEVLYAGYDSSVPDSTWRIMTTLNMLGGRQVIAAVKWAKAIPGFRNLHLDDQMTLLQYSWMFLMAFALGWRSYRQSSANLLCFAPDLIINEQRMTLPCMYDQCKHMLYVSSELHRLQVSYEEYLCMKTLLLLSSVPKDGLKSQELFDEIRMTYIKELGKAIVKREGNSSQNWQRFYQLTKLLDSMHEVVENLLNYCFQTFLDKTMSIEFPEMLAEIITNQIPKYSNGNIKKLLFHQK
Outline: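 Quantitative HTS using CellSensor MMTV-bla HeLa cells in charcoal/dextran-treated serum; compounds tested up to 92 uM. After 18 h at 37 C, CCF4 dye reported reporter induction.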

[2] = molecular target: Vitamin D3 receptor (Homo sapiens) (UniProt P11473); assay: qHTS assay for small molecule antagonists of vitamin D receptor signaling (AID 588541; calls by dose curve;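 further: receptor activated by calcitriol during compound treatment; series mostly up to about 77 µM; on the % scale 0 is the no-effect control and ±100 the full control effect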)
Vitamin D3 receptor (Homo sapiens), sequence (P11473 whole entry, looked up): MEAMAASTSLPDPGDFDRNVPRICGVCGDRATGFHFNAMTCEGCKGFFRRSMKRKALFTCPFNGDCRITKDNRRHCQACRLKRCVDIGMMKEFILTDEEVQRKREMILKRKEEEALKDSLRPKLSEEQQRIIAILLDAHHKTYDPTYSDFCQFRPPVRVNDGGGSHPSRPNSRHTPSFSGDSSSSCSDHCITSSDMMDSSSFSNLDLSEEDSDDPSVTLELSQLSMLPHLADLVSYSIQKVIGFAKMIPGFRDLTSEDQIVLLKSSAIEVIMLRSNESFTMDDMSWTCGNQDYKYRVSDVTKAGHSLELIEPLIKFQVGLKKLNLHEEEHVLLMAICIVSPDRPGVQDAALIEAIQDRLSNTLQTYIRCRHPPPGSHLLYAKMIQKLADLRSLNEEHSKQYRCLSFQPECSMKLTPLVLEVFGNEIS
Outline: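 Antagonist-mode beta-lactamase reporter assay: HEK293T VDR-UAS-bla cells were exposed to titrated compound alongside 1-alpha,25-dihydroxyvitamin D3 at 3 nM final for 16 h. Values were normalized to the 50 nM agonist control and DMSO basal, with IC50 and efficacy from Hill equation fits.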

[3] = molecular target: Vitamin D3 receptor (Homo sapiens) (UniProt P11473); assay: qHTS assay for small molecule agonists of vitamin D receptor signaling (AID 588543; calls by dose curve;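 further: 0% = DMSO basal and 100% = reference agonist control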)
Outline: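 Measured: β-lactamase reporter activity (CCF4, 405 nm excitation, 460/530 nm emission) in HEK293T VDR-UAS-bla cells after 16 h compound exposure at 37 °C. Normalization against 50 nM 1α,25-dihydroxyvitamin D3 and DMSO; Hill-fit EC50.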

[4] = molecular target: Retinoic acid receptor RXR-alpha (Homo sapiens) (UniProt P19793); assay: qHTS assay for small molecule agonists of retinoid X receptor alpha signaling (AID 588544; calls by dose curve;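 further: 0% = DMSO basal wells and 100% = reference agonist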)
Retinoic acid receptor RXR-alpha (Homo sapiens), sequence (P19793 whole entry, looked up): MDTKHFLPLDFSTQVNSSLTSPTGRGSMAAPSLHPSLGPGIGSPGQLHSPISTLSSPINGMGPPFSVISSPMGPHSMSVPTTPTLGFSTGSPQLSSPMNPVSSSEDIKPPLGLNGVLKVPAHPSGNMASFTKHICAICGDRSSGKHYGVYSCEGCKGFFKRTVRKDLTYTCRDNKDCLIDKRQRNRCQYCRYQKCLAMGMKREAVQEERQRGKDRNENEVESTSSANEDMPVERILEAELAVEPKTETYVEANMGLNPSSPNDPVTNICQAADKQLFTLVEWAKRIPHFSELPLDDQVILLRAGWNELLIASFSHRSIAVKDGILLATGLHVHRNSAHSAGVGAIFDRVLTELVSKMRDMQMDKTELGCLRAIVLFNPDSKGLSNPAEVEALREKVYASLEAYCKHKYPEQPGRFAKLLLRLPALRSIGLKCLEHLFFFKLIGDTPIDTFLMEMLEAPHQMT

[5] = molecular target: Thyroid hormone receptor beta (Homo sapiens) (UniProt P10828); assay: qHTS assay for small molecule agonists of thyroid hormone receptor beta signaling (AID 588545; calls by dose curve)
Thyroid hormone receptor beta (Homo sapiens), sequence (P10828 whole entry, looked up): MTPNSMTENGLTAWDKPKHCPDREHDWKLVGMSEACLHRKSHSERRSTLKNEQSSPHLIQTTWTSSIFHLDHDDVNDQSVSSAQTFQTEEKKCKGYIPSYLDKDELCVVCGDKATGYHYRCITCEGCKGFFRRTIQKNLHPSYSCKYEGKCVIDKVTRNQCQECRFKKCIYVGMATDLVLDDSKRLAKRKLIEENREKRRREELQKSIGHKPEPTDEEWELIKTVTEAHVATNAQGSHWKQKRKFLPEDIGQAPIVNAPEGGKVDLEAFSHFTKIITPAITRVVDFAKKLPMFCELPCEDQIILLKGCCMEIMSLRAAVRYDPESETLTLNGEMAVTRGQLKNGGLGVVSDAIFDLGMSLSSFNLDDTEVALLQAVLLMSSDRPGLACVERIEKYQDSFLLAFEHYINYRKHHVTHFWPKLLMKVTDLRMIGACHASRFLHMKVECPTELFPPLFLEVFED
Outline: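 In this cell-based screen, titrated compounds act on HEK 293 cells held in medium with 2% charcoal/dextran FBS, NEAA and pyruvate for 18 hrs at 37 C. Responses are expressed relative to T3 (10 nM) as 100% and basal DMSO as 0%.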

[6] = qHTS assay for small molecule antagonists of retinoid X receptor alpha signaling (AID 588546; active means well fitted inhibition curve with a large enough effect in the signal ratio, with a control signal flat, not every such curve was filed as active; the % refers to the signal ratio; further: potency means the concentration at half of the fitted maximal effect;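 on max response: cells stimulated with 9-cis-retinoic acid as agonist; on the % scale 0 is the no-effect control and ±100 the full control effect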); conditions: HEK293T RXRa-UAS-bla, beta-lactamase ratio, antagonist mode; measured here: W530 green channel, cytotoxicity proxy
Outline: (§1)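 Beta-lactamase reporter inhibition, read as CCF4 fluorescence ratio (ex 405, em 460/530 nm) after 2 h at RT. HEK293T UAS-bla cells, 2500/well, were stimulated with 9-cis-RA at 500 or 100 nM final alongside test compound for 18 h at 37 C.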

[7] = molecular target: Retinoic acid receptor RXR-alpha (Homo sapiens) (UniProt P19793); assay: as above; conditions: HEK293T RXRa-UAS-bla, beta-lactamase ratio, antagonist mode
Outline: as §1

[8] = qHTS assay for small molecule activators of the p53 signaling pathway (AID 651743; active means well fitted activation curve with a large enough effect in the signal ratio, not every such curve was filed as active; the % refers to the signal ratio; further: potency means the concentration at half of the fitted maximal effect; on activation: series mostly up to about 92 µM; % of control where 0% means no effect); conditions: HCT-116 p53RE-bla, beta-lactamase FRET ratio, 16 h; activation: stronger effect = higher value
Outline: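 After 16 hours compound treatment at 37 C, HCT-116 cells stably expressing p53RE-driven beta-lactamase were loaded with LiveBLAzer B/G FRET substrate for 2 hours at room temperature. Fluorescence intensity served as the p53 activation read-out.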

[9] = qHTS assay for small molecule activators of the nuclear factor-kappa B (NF-kB) signaling pathway (AID 651749; active means well fitted activation curve with a large enough effect in the signal ratio; the % refers to the signal ratio; further: series mostly up to about 77 µM; % of control where 0% means no effect); conditions: NF-kB-bla ME-180 cells, beta-lactamase FRET ratio, 16 h; activation: stronger effect = higher value
Outline: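 Activation measured after 16 hr compound treatment at 37C, 5% CO2, of 2,000 ME-180 cells/well stably expressing an NF-kB response element–driven beta-lactamase reporter, via FRET-disruption fluorescence.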

[10] = qHTS assay for environmental chemicals that activate the Aryl hydrocarbon Receptor (AhR) signaling pathway (AID 651777); conditions: 1A2-DRE human hepatoma cells, luciferase, 24 h; activation: stronger effect = higher value; further: % of control where 0% means no effect; nearly all actives have a fitted effect of over 15% in size
Outline: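 Human hepatoma 1A2-DRE cells, stably carrying a dioxin response element and CYP1A2 promoter driving luciferase, were exposed to compounds for 24 hr at 37 C and 5% CO2. Luciferase signal was then read after 30 min One-Glo at room temperature.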

[11] = molecular target: Peroxisome proliferator-activated receptor alpha (Homo sapiens) (UniProt Q07869); assay: qHTS assay for small molecule agonists of the peroxisome proliferator-activated receptor alpha (PPARalpha) signaling pathway (AID 651778); conditions: PathHunter PPARalpha complementation, chemiluminescence, 6 h; max response: stronger effect = higher value; further: % of control where 0% means no effect
Peroxisome proliferator-activated receptor alpha (Homo sapiens), sequence (Q07869 whole entry, looked up): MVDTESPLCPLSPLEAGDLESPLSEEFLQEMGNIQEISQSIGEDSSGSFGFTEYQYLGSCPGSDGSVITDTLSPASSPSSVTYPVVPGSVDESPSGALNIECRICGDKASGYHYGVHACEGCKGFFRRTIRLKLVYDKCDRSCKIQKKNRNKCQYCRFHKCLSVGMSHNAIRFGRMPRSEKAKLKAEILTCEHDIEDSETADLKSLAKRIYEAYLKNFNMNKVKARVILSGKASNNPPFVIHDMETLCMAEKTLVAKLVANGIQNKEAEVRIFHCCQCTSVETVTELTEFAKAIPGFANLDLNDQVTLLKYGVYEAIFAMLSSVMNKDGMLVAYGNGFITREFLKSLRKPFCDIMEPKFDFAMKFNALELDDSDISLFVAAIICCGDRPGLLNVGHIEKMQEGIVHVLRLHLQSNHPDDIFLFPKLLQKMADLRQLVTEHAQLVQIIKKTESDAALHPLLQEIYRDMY
Outline: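 Chemiluminescence from complemented enzyme reported PPARalpha activation in cells after 6 hr of compound treatment at 37 C. The detection reagent was incubated for 60 min at room temperature, and compounds were scored as agonists.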

[12] = qHTS assay for small molecule agonists of the antioxidant response element (ARE) signaling pathway measured by Nrf2-dependant transcriptional activity (AID 720636; active means well fitted curve in the direction sought with a large enough effect in the repeat runs; an effect the other way counts as inactive or inconclusive; further: % of control where 0% means no effect)
Outline: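 ARE-luc HepG2 cells carrying an Nrf2-responsive luciferase reporter were plated in medium with 1% dialyzed FBS, left 6 hr at 37 C to attach, then exposed to compound for 16 hr. Luciferase luminescence was read after ONE-Glo addition.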

[13] = qHTS assay for small molecule agonists of the antioxidant response element (ARE) signaling pathway measured by Nrf2-dependant transcriptional activity - cell viability counter screen (AID 720653; active means well fitted curve in the direction sought with a large enough effect in the repeat runs; an effect the other way counts as inactive or inconclusive; further: on the % scale 0 is the no-effect control and ±100 the full control effect); conditions: ARE-bla HepG2 viability, CellTiter-Glo ATP luminescence, 16 h; max response: stronger effect = lower value
Outline: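 Cytotoxicity counter screen: intracellular ATP quantified by CellTiter-Glo luminescence in the same ARE-bla HepG2 plates, after 16 h compound exposure and a 2 h beta-lactamase substrate step.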

[14] = qHTS assay for cell viability of HEK293 cells (AID 743288); conditions: ATP luminescence (CellTiter-Glo), 18 h; max response: stronger effect = lower value; further: on the % scale 0 is the no-effect control and ±100 the full control effect; nearly all actives have a fitted effect of over 50% in size
Outline: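 HEK293, 18 h, 37 C, ATP luminescence. Cells at 2,000/well were allowed at least 5 h to settle before dosing; CellTiter-Glo developed 30 min at RT.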

[15] = qHTS assay for cell viability of the p53RE-bla HCT-116 cell line (AID 743292); further: on the % scale 0 is the no-effect control and ±100 the full control effect; nearly all actives have a fitted effect of over 55% in size
Outline: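 CellSensor p53RE-bla HCT-116 cells, 4,000/well, preincubated 5 h at 37 C, then exposed to compounds in DMSO for 16 h at 37 C. Viability read as CellTiter-Glo luminescence (intracellular ATP) after 30 min at room temperature.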

[16] = molecular target: Nuclear receptor subfamily 1 group I member 2 (Rattus norvegicus) (UniProt Q9R1A7); assay: qHTS assay for small molecule activators of the rat pregnane X receptor (rPXR) signaling pathway (AID 651751; call rule not given here; further: 0% is about no effect); conditions: rPXR reporter cells, luciferase (One-Glo), 24 h
Nuclear receptor subfamily 1 group I member 2 (Rattus norvegicus), sequence (Q9R1A7 whole entry, looked up): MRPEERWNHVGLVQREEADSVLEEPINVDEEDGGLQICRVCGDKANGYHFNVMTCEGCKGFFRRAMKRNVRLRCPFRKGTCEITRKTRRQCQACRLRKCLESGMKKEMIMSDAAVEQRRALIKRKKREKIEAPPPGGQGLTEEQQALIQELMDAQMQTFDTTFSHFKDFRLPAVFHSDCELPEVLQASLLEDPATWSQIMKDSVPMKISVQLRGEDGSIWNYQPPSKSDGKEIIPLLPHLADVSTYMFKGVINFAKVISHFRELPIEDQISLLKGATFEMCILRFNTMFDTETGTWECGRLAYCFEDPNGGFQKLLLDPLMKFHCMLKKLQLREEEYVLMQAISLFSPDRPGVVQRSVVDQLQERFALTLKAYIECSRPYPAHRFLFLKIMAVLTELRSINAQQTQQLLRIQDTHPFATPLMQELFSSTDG

[17] = molecular target: Peroxisome proliferator-activated receptor gamma (Homo sapiens) (UniProt P37231); assay: qHTS assay for small molecule agonists of peroxisome proliferator-activated receptor gamma signaling (AID 588536; active means well fitted curve in the direction sought with a large enough effect in the signal ratio, with a control signal flat, not every such curve was filed as active; the % refers to the signal ratio;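 further: 0% = DMSO basal wells and 100% = rosiglitazone at 2 µM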)
Peroxisome proliferator-activated receptor gamma (Homo sapiens), sequence (P37231 whole entry, looked up): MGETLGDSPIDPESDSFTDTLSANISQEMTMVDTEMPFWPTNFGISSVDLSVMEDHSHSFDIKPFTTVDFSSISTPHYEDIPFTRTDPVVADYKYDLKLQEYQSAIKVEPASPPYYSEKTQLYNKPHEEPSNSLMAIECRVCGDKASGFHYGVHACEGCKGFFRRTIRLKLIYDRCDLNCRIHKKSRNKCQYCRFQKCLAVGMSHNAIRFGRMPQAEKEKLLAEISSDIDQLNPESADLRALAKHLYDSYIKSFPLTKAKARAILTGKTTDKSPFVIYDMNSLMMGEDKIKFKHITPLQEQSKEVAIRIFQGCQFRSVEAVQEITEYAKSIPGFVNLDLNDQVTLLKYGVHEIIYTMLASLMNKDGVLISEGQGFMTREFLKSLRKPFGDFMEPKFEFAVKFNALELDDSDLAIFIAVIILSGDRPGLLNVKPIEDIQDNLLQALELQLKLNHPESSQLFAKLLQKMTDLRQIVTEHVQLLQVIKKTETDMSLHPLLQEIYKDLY
Outline: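 Using GeneBLAzer HEK293 cells, response was quantified by CCF4 fluorescence and normalized between basal DMSO (0%) and rosiglitazone 2 uM (100%); curves yielded half-maximal stimulation concentration and efficacy.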

[18] = molecular target: Peroxisome proliferator-activated receptor delta (Homo sapiens) (UniProt Q03181); assay: qHTS assay for small molecule agonists of peroxisome proliferator-activated receptor delta signaling (AID 588534; calls by dose curve;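 further: 0% = DMSO basal wells and 100% = positive control agonist at 10 µM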)
Peroxisome proliferator-activated receptor delta (Homo sapiens), sequence (Q03181 whole entry, looked up): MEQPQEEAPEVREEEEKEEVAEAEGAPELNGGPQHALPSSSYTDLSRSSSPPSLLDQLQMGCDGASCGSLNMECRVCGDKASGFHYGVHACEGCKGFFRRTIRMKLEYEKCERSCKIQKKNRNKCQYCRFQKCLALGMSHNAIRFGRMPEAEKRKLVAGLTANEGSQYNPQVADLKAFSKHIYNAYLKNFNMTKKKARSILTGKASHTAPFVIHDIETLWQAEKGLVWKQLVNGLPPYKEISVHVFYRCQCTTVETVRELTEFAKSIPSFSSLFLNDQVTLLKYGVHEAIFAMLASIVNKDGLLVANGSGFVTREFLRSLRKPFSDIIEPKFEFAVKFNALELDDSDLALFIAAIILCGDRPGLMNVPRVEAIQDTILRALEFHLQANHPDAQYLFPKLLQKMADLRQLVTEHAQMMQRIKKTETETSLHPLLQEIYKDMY
Outline: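 Agonist-mode beta-lactamase reporter readout (CCF4 dye, 2 h at RT) after 18 h at 37 °C exposure to a titration; Hill-equation fitting gave EC50 and maximal response.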

[19] = molecular target: Estrogen receptor (Homo sapiens) (UniProt P03372); assay: qHTS assay for small molecule agonists of estrogen receptor alpha signaling (AID 588514; calls by dose curve;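 further: 0% = vehicle only and 100% = reference agonist; nearly all actives have a fitted effect of over 70% in size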)
Estrogen receptor (Homo sapiens), sequence (P03372 whole entry, looked up): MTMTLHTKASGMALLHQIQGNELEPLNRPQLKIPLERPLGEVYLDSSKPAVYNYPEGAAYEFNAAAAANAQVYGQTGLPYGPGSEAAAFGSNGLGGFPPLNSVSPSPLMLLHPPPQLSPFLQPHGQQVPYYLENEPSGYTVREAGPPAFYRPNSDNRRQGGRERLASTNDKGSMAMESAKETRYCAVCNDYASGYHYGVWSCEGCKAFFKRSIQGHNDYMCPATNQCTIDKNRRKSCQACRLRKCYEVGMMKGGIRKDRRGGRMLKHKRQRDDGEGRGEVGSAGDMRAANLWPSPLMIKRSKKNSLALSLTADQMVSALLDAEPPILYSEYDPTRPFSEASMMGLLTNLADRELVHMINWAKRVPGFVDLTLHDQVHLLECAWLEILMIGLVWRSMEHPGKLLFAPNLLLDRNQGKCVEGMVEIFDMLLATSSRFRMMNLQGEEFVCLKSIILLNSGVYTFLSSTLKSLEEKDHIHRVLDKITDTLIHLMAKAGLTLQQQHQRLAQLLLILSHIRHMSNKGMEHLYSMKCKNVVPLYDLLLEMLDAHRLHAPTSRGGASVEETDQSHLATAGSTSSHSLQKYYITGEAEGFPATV
Outline: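 EC50 and efficacy came from Hill fits of beta-lactamase reporter signal (CCF4 dye, 2 h at room temperature) scaled between DMSO and 20 nM 17-beta-estradiol. Agonist mode: HEK293 ER-alpha-UAS-bla cells in charcoal/dextran-stripped serum medium, 18 h compound exposure at 37 C.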

[20] = molecular target: Peroxisome proliferator-activated receptor delta (Homo sapiens) (UniProt Q03181); assay: qHTS assay for small molecule antagonists of peroxisome proliferator-activated receptor delta signaling (AID 588535; active means well fitted inhibition curve with a large enough effect in the signal ratio, with a control signal flat, not every such curve was filed as active; the % refers to the signal ratio)
Outline: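 Titrations were run on PPAR-delta-UAS-bla HEK293T cells in charcoal/dextran-stripped serum, incubated 18 h at 37 C. CCF4 fluorescence (460/530 nm) after 2 h RT; Hill equation yields IC50 and maximal response.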

CC(Oc1ccc(Cl)cc1Cl)C(=O)O (stereo unspecified)
2.43%: max response [6]
inactive: activation [1] 6.74% | Potency [2] | outcome [3] | Potency [4] | Potency [5] | max response [7] 1.72% | activation [8] 0.243% | activation [9] -1.28% | activation [10] -1.09% | max response [11] 0.174% | Potency [12] | max response [13] 8.84% | max response [14] -4.02% | Potency [15] | max response [16] -2.29%

CCOP(=S)(OCC)Oc1nc(Cl)n(C(C)C)n1
inactive: activation [1] 12.9% | Potency [17] | Potency [2] | outcome [3] | Potency [5] | max response [7] 14.2% | activation [8] -5.02% | activation [9] 1.85% | max response [11] 0.789% | max response [13] -6.76% | max response [14] 6.35%
10.5%: max response [6]

CC1(c2ccc(Oc3ccccc3)cc2)OC(=O)N(Nc2ccccc2)C1=O (stereo unspecified)
19.6%: max response [6]
active: Potency [7] 31.6 µM | Potency [8] 5.01 µM
inactive: outcome [18] | outcome [3] | activation [10] 4.76% | max response [11] 11.6% | Potency [12] | max response [13] -28.5% | max response [14] -20.8%

Cc1[nH]c(=O)n(C(C)(C)C)c(=O)c1Cl
inactive: Potency [19] | Potency [17] | Potency [4] | activation [9] -0.578% | activation [10] 0.775% | max response [11] -1.56% | Potency [12] | max response [13] 0.82% | max response [14] -5.92% | Potency [15] | max response [16] 0.145%

O=Cc1cccc(Oc2ccccc2)c1
inactive: outcome [18] | Potency [20] | Potency [2] | outcome [3] | Potency [4] | Potency [5] | max response [7] 1.63% | activation [9] -0.909% | activation [10] -0.398% | max response [11] 4.39% | Potency [12] | max response [13] 2.38% | max response [14] -4.08% | Potency [15] | max response [16] 0.0469%
1.81%: max response [6]

COc1ccc(-c2ccccc2)cc1NNC(=O)OC(C)C
inactive: Potency [19] | activation [1] -5.42% | Potency [17] | outcome [3] | Potency [5] | activation [8] -1.18% | activation [9] -0.684% | Potency [12] | max response [13] -7.29% | max response [14] -21.9% | Potency [15] | max response [16] -11.3%

CCOc1nc(C(Cl)(Cl)Cl)ns1
inactive: outcome [18] | Potency [20] | Potency [17] | Potency [2] | Potency [4] | max response [7] 3.55% | activation [8] -0.297% | activation [9] 0.185% | activation [10] 7.64% | max response [11] -0.167% | max response [13] -1.82% | max response [14] -11.1% | Potency [15]
-10.8%: max response [6]
